This note sets out measurements from PubChem BioAssay AID588441 (Southern Research Specialized Biocontainment Screening …, 2011).

Records with an inconclusive call do not appear. Active and inactive are the calls of the source. How the calls were made is not given here.

This test can be described thus: HepG2 cell cytotoxicity, cytotoxicity control, set 5 (AID 588441). To be noted: series mostly up to 50 µM.
In the case of `COC(=O)CSc1ncnc2c1cnn2-c1ccc(C)cc1C`, the result was inactive. Take `COc1ccc(N2CCN(C(=O)c3ccc(CNc4c(N5CCOCC5)c(=O)c4=O)cc3)CC2)cc1`: the call was inactive. For `O=C(NCCc1ccc(Cl)cc1)c1ccc(CNc2c(N3CCOCC3)c(=O)c2=O)cc1`, the outcome was inactive.

As to `CCOC(=O)CSc1ncnc2c1cnn2-c1ccc(C)cc1C`, the call was inactive. Turning to `CC(C)OC(=O)CSc1ncnc2c1cnn2-c1ccccc1`, the outcome was inactive. As to `CCC(C)NC(=O)CSc1nc2ccccc2c(=O)[nH]1` (stereo not drawn), the compound was classed as inactive. For the compound `CC1CC(C)CN(C(=O)C2CCC(CNc3c(N4CCCCC4)c(=O)c3=O)CC2)C1` (stereo not drawn), the outcome was inactive.

`CCOC(=O)CSc1ncnc2c1cnn2-c1ccccc1`: the result was inactive.
